Results published in ChEMBL document CHEMBL1961873, “Compounds: GSK PKIS; Assays: Nanosyn kinase panel” (2012).

Assays:
[1] = target: T1, Serine/threonine-protein kinase Nek9 (Homo sapiens) (UniProt Q8TD19); conditions: at 1 µM;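 note: each value is a mean percent inhibition of NEK9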
T1 sequence (whole entry): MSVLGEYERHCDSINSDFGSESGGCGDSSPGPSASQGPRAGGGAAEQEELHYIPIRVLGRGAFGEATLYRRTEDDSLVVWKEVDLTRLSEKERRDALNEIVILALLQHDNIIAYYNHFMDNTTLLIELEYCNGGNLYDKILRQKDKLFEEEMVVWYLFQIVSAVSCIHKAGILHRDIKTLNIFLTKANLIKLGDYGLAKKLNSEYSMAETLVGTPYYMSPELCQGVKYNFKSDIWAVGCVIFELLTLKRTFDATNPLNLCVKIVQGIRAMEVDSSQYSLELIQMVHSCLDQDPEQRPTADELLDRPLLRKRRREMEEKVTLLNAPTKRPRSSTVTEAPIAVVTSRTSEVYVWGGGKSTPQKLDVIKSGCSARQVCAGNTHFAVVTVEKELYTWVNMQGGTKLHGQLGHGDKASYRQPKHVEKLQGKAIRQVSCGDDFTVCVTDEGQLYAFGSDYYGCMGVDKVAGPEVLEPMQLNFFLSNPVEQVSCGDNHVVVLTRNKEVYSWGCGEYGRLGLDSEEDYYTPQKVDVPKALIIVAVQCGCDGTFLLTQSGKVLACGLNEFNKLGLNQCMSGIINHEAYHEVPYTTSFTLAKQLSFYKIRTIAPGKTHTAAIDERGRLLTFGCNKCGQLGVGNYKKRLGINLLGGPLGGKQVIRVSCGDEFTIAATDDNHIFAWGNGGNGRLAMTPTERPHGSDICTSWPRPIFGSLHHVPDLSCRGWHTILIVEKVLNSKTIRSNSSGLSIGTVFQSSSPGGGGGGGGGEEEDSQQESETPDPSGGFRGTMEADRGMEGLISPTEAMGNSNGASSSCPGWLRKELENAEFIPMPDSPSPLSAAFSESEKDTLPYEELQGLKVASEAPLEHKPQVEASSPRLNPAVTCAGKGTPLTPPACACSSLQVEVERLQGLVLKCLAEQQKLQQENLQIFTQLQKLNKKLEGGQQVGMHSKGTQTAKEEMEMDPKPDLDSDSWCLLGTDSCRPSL

[2] = target: Serine/threonine-protein kinase PLK1 (Homo sapiens) (UniProt P53350); conditions: at 0.1 µM
[3] = target: Serine/threonine-protein kinase PLK1 (Homo sapiens) (UniProt P53350); conditions: at 1 µM
[4] = target: T2, Dual specificity protein kinase TTK (Homo sapiens) (UniProt P33981); conditions: at 0.1 µM
T2 sequence (whole entry): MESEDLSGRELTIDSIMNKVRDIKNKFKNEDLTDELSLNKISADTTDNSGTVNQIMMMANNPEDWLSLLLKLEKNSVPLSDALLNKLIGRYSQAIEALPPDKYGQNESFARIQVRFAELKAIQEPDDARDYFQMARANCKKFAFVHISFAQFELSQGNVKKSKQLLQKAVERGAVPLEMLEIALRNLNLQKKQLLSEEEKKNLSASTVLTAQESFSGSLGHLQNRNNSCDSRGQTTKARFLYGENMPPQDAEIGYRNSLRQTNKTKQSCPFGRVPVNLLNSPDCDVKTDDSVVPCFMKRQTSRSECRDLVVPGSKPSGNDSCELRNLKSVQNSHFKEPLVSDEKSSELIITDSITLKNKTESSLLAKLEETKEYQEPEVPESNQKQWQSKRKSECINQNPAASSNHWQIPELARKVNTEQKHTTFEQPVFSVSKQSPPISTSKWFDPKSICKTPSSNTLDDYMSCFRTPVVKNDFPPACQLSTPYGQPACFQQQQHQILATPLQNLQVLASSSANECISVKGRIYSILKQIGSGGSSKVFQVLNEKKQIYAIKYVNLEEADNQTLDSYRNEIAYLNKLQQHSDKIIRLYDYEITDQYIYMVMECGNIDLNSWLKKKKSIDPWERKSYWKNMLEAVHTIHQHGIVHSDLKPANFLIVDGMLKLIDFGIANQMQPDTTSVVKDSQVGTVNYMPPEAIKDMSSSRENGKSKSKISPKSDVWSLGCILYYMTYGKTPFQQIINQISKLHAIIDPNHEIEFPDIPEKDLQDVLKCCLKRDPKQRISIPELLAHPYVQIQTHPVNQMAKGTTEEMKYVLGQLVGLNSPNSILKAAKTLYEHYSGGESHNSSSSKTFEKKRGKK

[5] = system: T3, Receptor-type tyrosine-protein kinase FLT3 (Homo sapiens), P36888 [D835Y]; conditions: at 1 µM
T3 sequence (whole entry): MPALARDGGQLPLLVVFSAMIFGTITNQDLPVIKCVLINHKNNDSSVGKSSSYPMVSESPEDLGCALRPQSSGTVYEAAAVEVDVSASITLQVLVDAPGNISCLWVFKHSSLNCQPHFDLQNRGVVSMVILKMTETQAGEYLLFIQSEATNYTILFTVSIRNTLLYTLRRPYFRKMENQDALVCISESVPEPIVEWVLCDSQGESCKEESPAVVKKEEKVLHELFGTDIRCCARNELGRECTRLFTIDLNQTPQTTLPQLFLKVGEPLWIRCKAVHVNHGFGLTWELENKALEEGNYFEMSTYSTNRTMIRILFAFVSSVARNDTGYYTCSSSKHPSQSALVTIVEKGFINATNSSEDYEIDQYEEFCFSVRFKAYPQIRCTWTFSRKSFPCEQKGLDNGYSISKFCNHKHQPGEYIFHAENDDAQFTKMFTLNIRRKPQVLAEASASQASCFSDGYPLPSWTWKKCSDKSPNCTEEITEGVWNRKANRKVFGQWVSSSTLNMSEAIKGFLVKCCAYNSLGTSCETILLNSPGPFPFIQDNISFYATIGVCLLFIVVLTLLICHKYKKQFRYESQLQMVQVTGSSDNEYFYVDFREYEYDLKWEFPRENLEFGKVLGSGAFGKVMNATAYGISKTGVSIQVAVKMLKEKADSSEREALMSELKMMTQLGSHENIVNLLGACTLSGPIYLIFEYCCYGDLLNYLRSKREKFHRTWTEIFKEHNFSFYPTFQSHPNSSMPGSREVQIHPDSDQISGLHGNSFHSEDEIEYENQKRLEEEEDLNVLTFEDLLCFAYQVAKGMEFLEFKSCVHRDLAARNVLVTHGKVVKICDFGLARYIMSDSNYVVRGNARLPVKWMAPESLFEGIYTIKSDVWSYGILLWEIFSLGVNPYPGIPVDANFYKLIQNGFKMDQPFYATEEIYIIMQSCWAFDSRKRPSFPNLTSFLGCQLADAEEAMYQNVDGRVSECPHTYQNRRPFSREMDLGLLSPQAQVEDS

[6] = target: Vascular endothelial growth factor receptor 3 (Homo sapiens) (UniProt P35916); conditions: at 0.1 µM
[7] = target: Vascular endothelial growth factor receptor 3 (Homo sapiens) (UniProt P35916); conditions: at 1 µM
[8] = target: Macrophage colony-stimulating factor 1 receptor (Homo sapiens) (UniProt P07333); conditions: at 0.1 µM
[9] = target: Macrophage colony-stimulating factor 1 receptor (Homo sapiens) (UniProt P07333); conditions: at 1 µM
[10] = target: Tyrosine-protein kinase Fyn (Homo sapiens) (UniProt P06241); conditions: at 0.1 µM
Tyrosine-protein kinase Fyn (Homo sapiens), sequence (P06241 2-537 limits assumed): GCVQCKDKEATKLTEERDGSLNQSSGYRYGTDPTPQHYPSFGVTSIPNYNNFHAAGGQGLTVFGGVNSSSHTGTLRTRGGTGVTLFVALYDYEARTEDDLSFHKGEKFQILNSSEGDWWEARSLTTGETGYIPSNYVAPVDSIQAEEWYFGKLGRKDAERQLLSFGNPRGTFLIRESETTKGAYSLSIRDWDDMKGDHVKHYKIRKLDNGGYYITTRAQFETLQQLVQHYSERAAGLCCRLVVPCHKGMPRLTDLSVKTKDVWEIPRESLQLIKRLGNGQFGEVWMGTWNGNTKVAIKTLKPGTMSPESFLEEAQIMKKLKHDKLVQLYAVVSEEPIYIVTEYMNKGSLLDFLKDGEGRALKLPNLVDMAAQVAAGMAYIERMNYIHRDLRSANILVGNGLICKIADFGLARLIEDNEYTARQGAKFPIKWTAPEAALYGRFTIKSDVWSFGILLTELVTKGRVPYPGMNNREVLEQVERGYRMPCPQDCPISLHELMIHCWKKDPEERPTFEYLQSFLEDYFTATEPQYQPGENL

Macrophage colony-stimulating factor 1 receptor (Homo sapiens), sequence (P07333 whole entry): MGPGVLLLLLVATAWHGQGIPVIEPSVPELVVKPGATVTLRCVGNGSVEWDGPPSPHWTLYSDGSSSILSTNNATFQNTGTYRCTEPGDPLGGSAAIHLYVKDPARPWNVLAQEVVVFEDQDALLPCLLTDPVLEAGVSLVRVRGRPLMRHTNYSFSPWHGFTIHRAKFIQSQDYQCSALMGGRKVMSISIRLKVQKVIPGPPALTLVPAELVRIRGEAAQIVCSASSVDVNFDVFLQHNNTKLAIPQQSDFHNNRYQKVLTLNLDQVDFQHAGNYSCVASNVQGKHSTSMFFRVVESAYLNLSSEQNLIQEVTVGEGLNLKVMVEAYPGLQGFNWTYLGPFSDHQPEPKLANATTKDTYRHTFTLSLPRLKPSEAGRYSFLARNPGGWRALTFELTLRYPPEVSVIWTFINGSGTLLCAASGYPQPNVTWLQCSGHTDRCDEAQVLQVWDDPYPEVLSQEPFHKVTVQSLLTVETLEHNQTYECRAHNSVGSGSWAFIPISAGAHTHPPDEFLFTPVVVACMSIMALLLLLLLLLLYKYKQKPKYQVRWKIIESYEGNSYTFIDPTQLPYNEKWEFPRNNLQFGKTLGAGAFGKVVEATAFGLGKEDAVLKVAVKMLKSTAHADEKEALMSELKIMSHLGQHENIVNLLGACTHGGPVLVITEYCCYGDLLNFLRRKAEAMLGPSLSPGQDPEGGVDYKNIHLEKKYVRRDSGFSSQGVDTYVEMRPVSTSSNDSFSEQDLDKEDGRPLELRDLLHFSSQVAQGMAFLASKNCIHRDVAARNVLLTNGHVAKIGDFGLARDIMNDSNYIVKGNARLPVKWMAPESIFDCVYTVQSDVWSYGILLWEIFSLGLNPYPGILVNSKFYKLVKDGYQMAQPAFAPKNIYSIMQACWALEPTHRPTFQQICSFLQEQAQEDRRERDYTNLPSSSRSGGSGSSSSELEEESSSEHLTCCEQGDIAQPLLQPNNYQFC
Vascular endothelial growth factor receptor 3 (Homo sapiens), sequence (P35916 whole entry): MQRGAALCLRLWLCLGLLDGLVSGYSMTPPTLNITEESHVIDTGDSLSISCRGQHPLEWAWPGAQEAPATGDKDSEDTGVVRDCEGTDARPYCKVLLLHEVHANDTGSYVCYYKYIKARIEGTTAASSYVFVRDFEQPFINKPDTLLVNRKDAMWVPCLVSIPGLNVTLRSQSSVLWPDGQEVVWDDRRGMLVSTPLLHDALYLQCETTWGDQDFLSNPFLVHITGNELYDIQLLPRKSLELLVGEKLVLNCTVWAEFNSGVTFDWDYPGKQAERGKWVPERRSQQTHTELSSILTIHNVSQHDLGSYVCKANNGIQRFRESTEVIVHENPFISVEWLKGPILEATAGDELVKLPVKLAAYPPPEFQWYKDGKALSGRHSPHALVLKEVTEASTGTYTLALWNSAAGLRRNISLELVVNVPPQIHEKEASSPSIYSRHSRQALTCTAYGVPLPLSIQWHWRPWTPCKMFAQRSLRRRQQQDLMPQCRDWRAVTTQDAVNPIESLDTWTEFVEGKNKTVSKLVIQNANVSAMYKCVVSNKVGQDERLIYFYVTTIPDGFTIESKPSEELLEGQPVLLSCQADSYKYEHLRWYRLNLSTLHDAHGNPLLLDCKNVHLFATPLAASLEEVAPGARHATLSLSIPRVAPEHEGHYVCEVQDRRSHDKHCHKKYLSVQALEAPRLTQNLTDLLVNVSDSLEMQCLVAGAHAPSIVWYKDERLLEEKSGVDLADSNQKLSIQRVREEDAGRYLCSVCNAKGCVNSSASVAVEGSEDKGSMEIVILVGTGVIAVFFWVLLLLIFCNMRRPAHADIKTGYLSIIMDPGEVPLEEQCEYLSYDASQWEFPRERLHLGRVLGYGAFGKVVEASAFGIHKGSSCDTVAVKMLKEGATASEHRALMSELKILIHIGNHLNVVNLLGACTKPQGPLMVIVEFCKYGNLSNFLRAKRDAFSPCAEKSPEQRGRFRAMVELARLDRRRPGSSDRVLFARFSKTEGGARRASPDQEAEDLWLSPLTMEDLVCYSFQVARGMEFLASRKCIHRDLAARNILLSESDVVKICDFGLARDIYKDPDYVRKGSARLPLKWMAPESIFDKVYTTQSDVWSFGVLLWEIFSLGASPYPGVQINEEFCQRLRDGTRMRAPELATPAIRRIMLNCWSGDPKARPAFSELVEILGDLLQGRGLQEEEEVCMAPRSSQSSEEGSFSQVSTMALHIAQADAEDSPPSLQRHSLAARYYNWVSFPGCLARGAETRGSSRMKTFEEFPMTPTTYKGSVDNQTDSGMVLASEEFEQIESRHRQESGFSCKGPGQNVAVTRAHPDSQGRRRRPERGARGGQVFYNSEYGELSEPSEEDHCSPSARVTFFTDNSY
Serine/threonine-protein kinase PLK1 (Homo sapiens), sequence (P53350 whole entry): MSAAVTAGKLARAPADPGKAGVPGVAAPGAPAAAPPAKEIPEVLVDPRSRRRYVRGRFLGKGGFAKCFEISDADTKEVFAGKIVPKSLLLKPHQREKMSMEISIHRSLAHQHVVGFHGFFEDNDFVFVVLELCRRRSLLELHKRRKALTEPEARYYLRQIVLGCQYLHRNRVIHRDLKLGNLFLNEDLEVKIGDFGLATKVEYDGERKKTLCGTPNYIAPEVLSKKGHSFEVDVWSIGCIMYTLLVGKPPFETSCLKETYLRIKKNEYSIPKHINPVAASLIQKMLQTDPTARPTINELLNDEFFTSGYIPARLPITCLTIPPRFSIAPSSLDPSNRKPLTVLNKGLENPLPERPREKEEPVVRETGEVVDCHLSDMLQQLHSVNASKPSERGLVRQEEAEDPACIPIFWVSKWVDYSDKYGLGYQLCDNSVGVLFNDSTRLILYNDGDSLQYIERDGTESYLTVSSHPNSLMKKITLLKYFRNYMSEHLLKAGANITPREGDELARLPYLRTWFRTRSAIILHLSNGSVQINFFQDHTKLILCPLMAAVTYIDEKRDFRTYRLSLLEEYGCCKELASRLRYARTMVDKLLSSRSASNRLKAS

Compound	inhibition [1] [%]	inhibition [2] [%]	inhibition [3] [%]	inhibition [4] [%]	inhibition [5] [%]	inhibition [6] [%]	inhibition [7] [%]	inhibition [8] [%]	inhibition [9] [%]	inhibition [10] [%]
CCCN1CCC(c2ccc(Nc3nc(Nc4cc(F)ccc4C(N)=O)c4cc[nH]c4n3)c(OC)c2)CC1	32.5	12.5	49.8	81.5	56	-1.93	2.22	34.3	81.5	3.91
COc1cc2ncn(-c3cc(OCc4ccccc4C(F)(F)F)c(C(=O)N(C)C)s3)c2cc1OC	3.25	3.97	3.34	4.69	1.1	0.79	15.2	4.5	3.31	1.31
COc1ccc2c(-c3ccnc(Nc4cccc(OC(F)(F)F)c4)n3)cnn2n1	10.2	3.05	3.9	5.81	15.6	4.15	5.87	7.22	33.3	2.72
Nc1ncc(-c2cccc(S(N)(=O)=O)c2)c2scc(-c3ccc(F)c(Cl)c3)c12	-0.67	4.55	2.5	5.8	-1.46	5.73	12.6	6.9	43.7	7.81
COc1ccc(-c2oc3ncnc(N)c3c2-c2ccc(NC(=O)Nc3cc(C(F)(F)F)ccc3F)cc2)cc1	39.3	5.59	4.48	8.85	47.1	47.4	98.4	21.9	90.2	8
COc1cccc(-c2c[nH]c3c(N/N=C/c4ccncc4)ncnc23)c1	5.28	2.36	1.97	7.43	62.7	4.35	29.5	21.6	68.6	14.4
CCn1cc(-c2ccnc3[nH]ccc23)c(-c2cccc(NC(=O)Nc3ccc(OCc4ccccc4)cc3)c2)n1	1.16	-0.45	-0.98	7.9	0.68	-0.45	-0.67	-7.9	0.27	0.67
COc1cc(N2CCN(C(C)C)CC2)ccc1Nc1nc(Nc2ccc(F)cc2C(N)=O)c2cc[nH]c2n1	13.5	16	64.8	83	40.7	3.45	2.68	11.7	48.1	2.48
CC(=O)NCc1cccc(C#Cc2cncnc2Nc2ccc(OCc3cccc(F)c3)c(Cl)c2)c1	-3.77	1.79	1.35	8.83	-1.12	2.27	3.6	1.13	0.82	1.08
CN1CCC(n2cnc(-c3ccc(F)cc3)c2-c2ccnc(N)n2)CC1	11.4	2.4	0.91	5.14	1.95	1.56	2.31	2.19	6.29	0.4
Cc1ccc2c(-c3ccnc(Nc4ccccc4)n3)c(-c3ccc(F)cc3)nn2n1	5.94	1.63	1.62	4.36	-2.14	5.68	28.3	10.5	45.1	18.7
COc1ccc(-c2cc(-c3c[nH]nc3-c3ccccn3)ccn2)cc1	9.65	3.67	4.38	13.4	1.61	5.28	4.26	6.09	5.24	3.23
CCN(CC)S(=O)(=O)c1ccc(OC)c(Nc2ncc(-c3ccccc3)o2)c1	1.83	0.06	0.24	2.04	69.9	30.9	85.5	42.4	84.8	6.94
NS(=O)(=O)c1ccc(N/N=C2\C(=O)Nc3ccc4ncccc4c32)cc1	41	2.36	2.5	61.2	80.4	43.9	86	34.8	79.3	8.75
Fc1ccc(-c2nn3ncccc3c2-c2ccnc(Nc3ccc4c(c3)OCCO4)n2)cc1	12	3.5	28.8	8.44	2.87	7.5	47.7	14.4	59.1	47
CS(=O)(=O)CCNCc1ccc(-c2ccc3ncnc(Nc4ccc(OCc5ccccc5)c(C(F)(F)F)c4)c3c2)o1	7.1	3.58	1.98	9.3	-2.7	1.59	1.31	-3.68	1.56	1.63
CCCN(CCS(C)(=O)=O)Cc1ccc(-c2ccc3ncnc(Nc4ccc(OCc5cccc(F)c5)c(Cl)c4)c3c2)o1	4.13	1.28	1.62	2.14	0.99	-1.86	-0.27	0.78	1	1.13

Compound	inhibition [1] [%]	inhibition [2] [%]	inhibition [3] [%]	inhibition [4] [%]	inhibition [5] [%]	inhibition [6] [%]	inhibition [7] [%]	inhibition [8] [%]	inhibition [9] [%]	inhibition [10] [%]
c1ccc(COc2ccc(Nc3ncnc4ccc(-c5ccco5)cc34)cc2)cc1	5.01	1.78	0.52	5.13	-0.59	1.83	0.93	-2.64	0.74	0.27
CCNC(=O)O[C@H]1CN[C@H](C#Cc2cc3ncnc(Nc4ccc(OCc5cccc(F)c5)c(Cl)c4)c3s2)C1	4.6	3.22	3.29	2.67	2.57	5.21	-0.66	3.01	2.53	3.33
CCn1c(-c2nonc2N)nc2cnc(Oc3cccc(NC(=O)c4ccc(N(C)C)cc4)c3)cc21	5.29	1.86	1.97	3.52	0.83	0.61	2.01	-0.02	0.23	1.66
Clc1ccc(-c2nn3ncccc3c2-c2ccnc(Nc3ccccc3)n2)cc1	-3.71	-9.28	3.17	3.63	-0.74	4.99	16.2	4.3	32.3	9.12
N#Cc1c(NC(=O)CN2CCOCC2)sc2c1CCCC2	1.68	2.26	2.27	9.9	0.1	0.77	3.83	5.19	2.67	0.52
COc1cc(/C=N/Nc2ncnc3[nH]ncc23)ccc1O	7.86	0.7	7.67	4.54	34	2.46	26.1	7.59	34.4	8.72
CC(=O)Nc1cccc(C#Cc2cncnc2Nc2ccc(OCc3cccc(F)c3)c(Cl)c2)c1	2.42	2.3	2.89	3.58	-2.98	2.87	3.83	0.82	4.6	0.68
CS(=O)(=O)CCNCc1coc(-c2ccc3ncnc(Nc4ccc(OCc5ccccc5)cc4)c3c2)c1	15.4	4.26	5.02	5.49	4.15	4.45	2.92	0.22	7.42	1.47
CNC(=O)c1cncc(/C=C/c2ccccc2Cl)c1	3.22	-0.94	-0.72	1.16	7.46	15.2	13.6	3.45	4.05	2.42
FC(F)(F)c1cccc(-c2nn3ncccc3c2-c2ccnc(Nc3ccc4c(c3)OCCO4)n2)c1	1.67	1.26	0.65	6.38	3.11	3.34	18.5	1.23	7.02	7.47
COC(=O)Nc1nc2ccc(Oc3ccc(NC(=O)Nc4cccc(Cl)c4)cc3)cc2[nH]1	2.84	-0.55	0.69	2.99	1.8	4.07	9.34	16.5	45.2	0.86
COc1ccc2[nH]c3c4[nH]c5ccc(OC)cc5c4c4c(c3c2c1)C(=O)NC4=O	2.1	3.01	9.29	15.5	92.7	18.5	63.5	12.9	50.9	3.62
CCn1c(-c2nonc2N)nc2ccccc21	0.94	6.53	2.85	3.51	-3.67	5.92	5.29	0.61	2.71	0.86
Fc1ccc(-c2cc(-c3c[nH]nc3-c3ccccn3)ccn2)cc1	12.6	3.3	3.1	11.3	0.71	-1.38	1.05	0.08	3.27	3.45
Cc1cccc(Nc2ncc(-c3ccccc3)o2)c1	4.73	2.24	6.33	6.38	18.6	5.49	9.11	9.54	25.7	3.07
CNC(=O)c1cccc(C#Cc2cncnc2Nc2ccc(OCc3cccc(F)c3)c(Cl)c2)c1	4.28	-0.42	0.52	3.66	0.94	-2.07	3.4	1.48	7.16	1.46
